Source: PubChem BioAssay
Tau fibril ThT = blocks human tau fibril formation measured by thioflavin T | Potency, µM (titrated, usually from 57.4 µM), hits mostly inhibitors | P10636 | recombinant tau K18 P301L, heparin-induced fibrillization, ThT fluorescence | 270,000 tested, 2.1% active; further: nearly all actives have a fitted effect of over 55% in size
Target sequence (P10636 561-689 P618L limits assumed): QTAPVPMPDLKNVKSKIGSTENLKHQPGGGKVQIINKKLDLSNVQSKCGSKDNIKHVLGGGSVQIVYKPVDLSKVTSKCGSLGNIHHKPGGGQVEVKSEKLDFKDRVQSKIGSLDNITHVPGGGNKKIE
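Aggregation was driven by heparin (20 uM final) acting on recombinant tau […] bearing P301L in 100 mM sodium acetate pH 7; fibrils were detected with Thioflavin T.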
Tau fluor cs = counter-screen for tau fibril formation inhibitors | AID 1463 | Potency, µM (highest dose often 57.7 µM) | tau K18 P301L Alexa594 fluorescence, heparin fibrillization | 280,000 tested, 0.93% active; further: nearly all actives have a fitted effect of over 55% in size
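Human K18 P301L tau (15 uM unlabeled plus 0.24 uM Alexa 594-labeled, final) in 100 mM sodium acetate pH 7 was mixed with compound and 20 uM heparin and incubated 6 hr at 37 C.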
RGS12 GoLoco inh = inhibitors of human Gai1-RGS12 GoLoco interaction (red fluorophore). P63096. Gai1:RGS12 GoLoco peptide FP, rhodamine, 10 min. Potency, µM (highest dose often 61.6 µM), usual class: inhibitors. 230,000 tested, 0.44% active; active means well fitted inhibition curve with a large enough effect, not every such curve was filed as active; inactive means no such curve, though single readings can be large or run the other way; further: nearly all actives have a fitted effect of over 30% in size
TRb SRC2 PPI = inhibitors of human thyroid hormone receptor beta-SRC2 interaction; TRbeta-SRC2 peptide binding, fluorescence polarization; receptor liganded with 1 µM T3; Potency, µM (titrated, usually from 106 µM), hits mostly inhibitors; 280,000 tested, 0.065% active; P10828; further: nearly all actives have a fitted effect of over 50% in size
Target sequence (P10828 whole entry, looked up): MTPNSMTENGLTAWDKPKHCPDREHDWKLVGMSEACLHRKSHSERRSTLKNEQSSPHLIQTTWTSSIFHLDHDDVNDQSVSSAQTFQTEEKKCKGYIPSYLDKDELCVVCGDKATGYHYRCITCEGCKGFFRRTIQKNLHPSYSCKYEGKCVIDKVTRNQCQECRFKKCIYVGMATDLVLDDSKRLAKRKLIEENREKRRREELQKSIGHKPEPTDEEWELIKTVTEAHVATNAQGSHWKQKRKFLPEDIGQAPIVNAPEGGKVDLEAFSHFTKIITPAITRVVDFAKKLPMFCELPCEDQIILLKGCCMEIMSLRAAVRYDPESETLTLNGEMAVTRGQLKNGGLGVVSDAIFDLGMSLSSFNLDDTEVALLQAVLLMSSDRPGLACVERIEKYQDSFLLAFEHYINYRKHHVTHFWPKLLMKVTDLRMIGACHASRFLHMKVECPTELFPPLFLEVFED
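Human TRb LBD (0.6 uM) plus Texas Red-labeled SRC2 peptide (20 nM), 1uM T3, 5% DMSO, 5 hr at ambient temperature. Decreased polarization (555/632 nm) flags inhibition; data normalized to free and bound peptide controls.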
TR SRC2 fluor cs = alters Texas Red total fluorescence, flagging assay interference; TRb/SRC2 Texas Red total fluorescence interference; Potency, µM (titrated, usually from 106 µM); 280,000 tested, 0.29% active; active means well fitted curve in either direction with a large enough effect; inconclusive means small, poorly fitted or top-dose-only effect
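Flags fluorescent or light-absorbing compounds by total fluorescence, S + 2P, at 555 nm excitation and 632 nm emission. Mixture: 20 nM Texas Red SRC2 peptide, 0.6 uM human TRb LBD, 1 uM T3, 5% DMSO; compound exposure 5 h at ambient temperature.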
Tau fibril FP = blocks human tau fibril formation measured by polarization. K18 P301L tau heparin fibrillization, Alexa594 FP, 6 h. Potency, µM (highest dose often 57.7 µM), usual class: inhibitors. 280,000 tested, 0.39% active; further: nearly all actives have a fitted effect of over 55% in size
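FP of Alexa 594-tau after heparin (20 uM) induction. Substrate: human K18 P301L, 15 uM unlabeled, 0.24 uM labeled. Buffer 100 mM sodium acetate pH 7. 6 hr, 37 C.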
Tau TEM fibril = Blocks tau fibril formation, electron microscopy; shares compounds with Tau fibril ThT; recombinant tau K18 P301L fibrillization, TEM grading; active compounds read high; fibril grade (0 = clumped fibrils, 4 = only tiny pieces) (concentration not given with the values); 45 tested, 70% active;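 active means compounds whose electron micrographs showed tau fibrils broken into shorter filaments or fragments, graded high on fibril breakup; inconclusive means micrographs gave an unclear fibril picture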
tau sediment = tau fibrillization inhibition by sedimentation; shares compounds with Tau fibril ThT; recombinant tau K18 P301L (four-repeat tau fragment), sedimentation SDS-PAGE densitometry; inhibition, % at 100 µM; 110 tested, 50% active; in the data active means inhibition above about 40%; inconclusive means no clear call, values can overlap the other calls; inactive means below about 18%
A number is an active result; i = inactive; ? = inconclusive; nt = no result given; [ ] = dose if it differs, or a comment. An excerpt weighted towards active compounds, which were near 3.1% of everything screened. Unless noted, the call rests on the fitted dose curve; in most records, active means well fitted curve in the direction sought with a large enough effect; inconclusive means small, poorly fitted or top-dose-only effect, or another doubt; inactive means no such curve, though single readings can be large; an effect the other way counts as inactive or inconclusive.

SMILES | Tau fibril ThT | Tau fluor cs | RGS12 GoLoco inh | TRb SRC2 PPI | TR SRC2 fluor cs | Tau fibril FP | tau sediment | others
CCOC(=O)C1=C(O)/C(=C\c2cc(C)n(-c3ccc(F)cc3)c2C)N=C1C | ? | i | i | i | i | i | nt
Cc1ccc(N2NC(=O)/C(=C/c3ccc(-c4ccc(Cl)c(C(=O)O)c4)o3)C2=O)cc1 | ? | ? | i | i | i | i | nt
CCc1nc(SCC(=O)OC(C)C)c2ccccc2n1 | i | i | i | i | i | i | nt
C=CCSc1nnc(-c2ccccc2N=Cc2c(C)[nH]n(-c3ccccc3)c2=O)c(=O)[nH]1 | ? | i | i | i | i | i | nt
COc1ccc2oc(-c3ccc(NC(=O)c4ccc(N5CCOCC5)c([N+](=O)[O-])c4)cc3)nc2c1 | 2.8µM | i | i | i | i | i | i | Tau TEM fibril=i
CN(C)CCCNC1=CC(=O)CC(c2ccccc2)C1 (centres undefined) | i | i | i | i | i | i | nt
Cc1[nH]c(=S)c(C#N)c2c1CCCC2 | i | i | i | i | i | i | nt
CC(C)c1ccc(NS(=O)(=O)c2ccc3[nH]cc(C(=O)NCCc4ccccc4)c(=O)c3c2)cc1 | i | i | nt | i | i | ? | i
CCOC(=O)c1nn(-c2cccc(C(F)(F)F)c2)c(=O)c2c(N)scc12 | nt | nt | nt | nt | nt | nt | 41.0
NCCc1ccc(O)c(O)c1 | ? | i | i | i | i | ? | i
COC(=O)c1c(NC(=O)CCCOc2ccc(C(C)(C)C)cc2)sc2c1C(C(=O)OC)CC2 (centres undefined) | 8.91µM | ? | nt | i | i | ? | ? | Tau TEM fibril=i
Cc1ccc(C2=NNC(=Nc3ccc(F)cc3)SC2)cc1 | 16µM | ? | i | i | i | i | ? | Tau TEM fibril=3
CC(C)(C)c1ccc(NC(=O)N2CCN(c3ccc([N+](=O)[O-])cn3)CC2)cc1 | ? | ? | i | i | i | ? | i
O=C(Nc1ccccc1)Nc1ccccc1 | i | i | i | i | i | i | i
Cc1ccc(C(=O)N/C(=C\c2ccc(-c3cccc([N+](=O)[O-])c3)o2)C(=O)NC(C)(C)C)cc1 | i | i | i | i | i | i | nt
O=C1NC(=Nc2ccc(Cl)cc2)/C(=C/c2ccco2)S1 | ? | i | i | i | i | i | nt
O=S(=O)(c1ccc2nc(-c3ccco3)c(-c3ccco3)nc2c1)N1CCOCC1 | 3.98µM | 3.98µM[quencher] | i | i | 6.31µM[quencher] | 8.91µM | 58.0 | Tau TEM fibril=2
COc1ccc(CNC(=O)c2sc(=S)n(-c3ccccc3)c2N)cc1 | nt | i[0.0958 µM] | i | i | i | i[0.0958 µM] | nt
COc1ccccc1Nc1nc(NCC(C)C)nc(N)c1[N+](=O)[O-] | ? | ? | i | i | i | i | nt
CCc1noc(C)c1C(=O)N1CCCC(CCC(=O)NCc2cccc(OC)c2)C1 (centres undefined) | i | i | i | i | i | i | nt
Cn1ncc(Cl)c1C(=O)Nc1cccc(Cl)c1 | 13µM | i | i | i | i | ? | 93 | Tau TEM fibril=3
Cc1ccc(NCc2cc3cc4c(cc3n(CC(=O)Nc3ccc(C)cc3)c2=O)OCCO4)cc1 | i | ? | nt | i | i | i | i
Cc1ccc(C(=O)Nc2nc(=O)n(C(=O)C3CC3)s2)cc1 | 8.91µM | i | i | i | i | ? | 49.0 | Tau TEM fibril=?
COc1ccc(Nc2nc(-c3sc(NC(C)=O)nc3C)cs2)cc1 | 12.6µM | ? | i | i | i | i | 42.0 | Tau TEM fibril=3
CCOC(=O)c1nn(-c2ccc(C)c(C)c2)c(=O)c2c(N)scc12 | i | i | nt | i | i | i | ?
SMILES | Tau fibril ThT | Tau fluor cs | RGS12 GoLoco inh | TRb SRC2 PPI | TR SRC2 fluor cs | Tau fibril FP | tau sediment | others
COc1ccc2[nH]c(=O)c(CNc3ccccc3OC)cc2c1 | 7.94µM | ? | i | i | i | 10µM | 61.0 | Tau TEM fibril=?
O=c1cc(-c2ccc(Cl)cc2)oc(=O)[nH]1 | i | i | i | i | i | i | nt
CCCOc1ccc(N2C(=O)CC(N(C(=O)c3ccco3)c3ccc(OCCC)cc3)C2=O)cc1 (centres undefined) | ? | i | i | i | i | i | nt
CC(/C=C1\SC(=S)N(NC(=O)c2cccc(O)c2)C1=O)=C\c1ccccc1 | 7.08µM | 14.1µM[quencher] | i | i | i | 14.1µM | ? | Tau TEM fibril=i
CC(C)Cn1c(O)c(/C=C2\C=NN=C2c2ccccc2)sc1=S | i | i | i | i | i | 20µM | i
Cc1nn2c(NCC(C)C)c3c(nc2c1-c1ccccc1)CCC3 | i | i | i | i | i | i | nt
CCN(c1ccccc1)S(=O)(=O)c1nnc(NC(=O)c2ccco2)s1 | ? | i | nt | i | i | i | nt
CC(=O)Nc1nc(SCCCc2ccccc2)n[nH]1 | i | i | nt | i | i | i | nt
CCS(=O)(=O)CCSc1nc(C)cc(C)n1 | i | i | i | i | i | i | nt
CCCOc1ccc(CNC(=O)CCCn2nc(C)c3sc4ccccc4c3c2=O)cc1 | ? | i | nt | i | i | i | nt
CCOC(=O)c1nc(NCc2ccccc2)c2ccccc2n1 | i | i | i | i | i | i | nt
Cc1ccc(-c2ccc(/C=N/N=C3/NC(=O)C(CC(=O)O)S3)o2)c([N+](=O)[O-])c1 (centres undefined) | 10µM | i | i | i | i | ? | ? | Tau TEM fibril=?
O=C(Nc1nc2ccc(S(=O)(=O)N3CCCC3)cc2s1)c1ccc(F)cc1 | i | i | nt | i | i | i | i
CCOC(=O)c1nn(-c2ccccc2)c(=O)c2c(NC(=O)c3ccccc3)scc12 | nt | nt | nt | nt | nt | nt | i
O=C(c1ccc(S(=O)(=O)N2CCOCC2)cc1)N1CCN(S(=O)(=O)c2ccc(Cl)s2)CC1 | i | i | i | i | i | ? | nt
CC(=O)Nc1ccc2c(c1)C(=O)c1ccccc1C2=O | ? | i | i | i | i | i | nt
O=C(Nc1cc(F)cc(F)c1)c1ccc(NCCc2ccccc2)c([N+](=O)[O-])c1 | i | i | i | i | i | i | nt
CC(C)C[C@H](NC(=O)c1nc[nH]c1C(=O)N1CCC(C)CC1)C(=O)OCc1ccccc1 | i | i | i | i | i | i | nt
O=[N+]([O-])c1cccc(C(=Nc2ccccc2)NO)c1 | i | i | i | i | i | i | nt
CCOc1ccc(NS(=O)(=O)N(C)C)cc1 | i | i | i | i | i | i | nt
